PubChem BioAssay (NCATS)
Where “and” joins values, the source holds several entries; their conditions need not be identical. Identical values can stand only once. Unmarked numbers belong to inactive results. Results filed as inconclusive are left out. A call without a number means that no potency is given here. Calls of active or inactive are those of the source. Unless noted, the call rests on the fitted dose curve; in most records, active means well fitted curve in the direction sought with a large enough effect; inconclusive means small, poorly fitted or top-dose-only effect, or another doubt; inactive means no such curve, though single readings can be large; an effect the other way counts as inactive or inconclusive. Peptide text beside a SMILES is read from it.

Tests used:
[1] = target: Tyrosine-protein kinase Yes (Homo sapiens) (UniProt P07947); experiment: qHTS for small molecule inhibitors of Yes1 kinase: Primary Screen (AID 686947); further: nearly all actives have a fitted effect of over 60% in size; further: potency means the concentration at half of the fitted maximal effect
Chain of Tyrosine-protein kinase Yes (Homo sapiens) (P07947 whole entry, looked up): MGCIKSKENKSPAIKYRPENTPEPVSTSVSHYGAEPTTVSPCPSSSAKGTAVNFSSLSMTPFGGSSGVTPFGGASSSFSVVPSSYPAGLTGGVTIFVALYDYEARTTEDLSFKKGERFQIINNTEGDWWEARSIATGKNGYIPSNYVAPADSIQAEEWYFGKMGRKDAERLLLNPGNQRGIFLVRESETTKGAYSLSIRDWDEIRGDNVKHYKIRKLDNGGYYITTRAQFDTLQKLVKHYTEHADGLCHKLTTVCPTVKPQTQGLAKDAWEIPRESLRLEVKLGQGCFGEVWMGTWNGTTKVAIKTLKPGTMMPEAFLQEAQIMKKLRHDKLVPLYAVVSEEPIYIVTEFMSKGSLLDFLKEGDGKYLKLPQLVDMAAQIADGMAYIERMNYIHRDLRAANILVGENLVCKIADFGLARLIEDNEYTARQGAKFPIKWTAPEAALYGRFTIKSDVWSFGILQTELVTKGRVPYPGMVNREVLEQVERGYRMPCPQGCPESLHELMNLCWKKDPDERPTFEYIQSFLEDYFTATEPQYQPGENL
Method in brief: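 Yes1 (4 nM) preincubated 20 min with compound, then 60 min room-temperature reaction with 0.1 mM ATP and 0.3 mg/mL poly(E4Y) in pH 7.5 Tris, 10 mM MgCl2. ADP measured by ADP-Glo luminescence, normalised to enzyme/no-enzyme controls.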

[2] = qHTS for small molecule inhibitors of Yes1 kinase: Counter Assay (AID 686950);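 further: no kinase present so only ADP-Glo detection of a fixed ADP amount is tested; luminescence from ADP-Glo reporting ADP in a fixed ATP and ADP mixture; series mostly up to about 77 µM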
Method in brief: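 Enzyme-free ADP-Glo interference check: compounds were preincubated 20 min in buffer, then an ATP/ADP mix (0.08 mM ATP, 0.02 mM ADP final) was added for 60 min at room temperature before two-step ADP-Glo luminescence detection.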

[3] = target: Arylsulfatase A (Homo sapiens) (UniProt P15289); experiment: qHTS screen for enhancers of Arylsulfatase A (ASA1): LOPAC Validation Assay (AID 720538); further: potency means the concentration at half of the fitted maximal effect
Chain of Arylsulfatase A (Homo sapiens) (P15289 whole entry, looked up): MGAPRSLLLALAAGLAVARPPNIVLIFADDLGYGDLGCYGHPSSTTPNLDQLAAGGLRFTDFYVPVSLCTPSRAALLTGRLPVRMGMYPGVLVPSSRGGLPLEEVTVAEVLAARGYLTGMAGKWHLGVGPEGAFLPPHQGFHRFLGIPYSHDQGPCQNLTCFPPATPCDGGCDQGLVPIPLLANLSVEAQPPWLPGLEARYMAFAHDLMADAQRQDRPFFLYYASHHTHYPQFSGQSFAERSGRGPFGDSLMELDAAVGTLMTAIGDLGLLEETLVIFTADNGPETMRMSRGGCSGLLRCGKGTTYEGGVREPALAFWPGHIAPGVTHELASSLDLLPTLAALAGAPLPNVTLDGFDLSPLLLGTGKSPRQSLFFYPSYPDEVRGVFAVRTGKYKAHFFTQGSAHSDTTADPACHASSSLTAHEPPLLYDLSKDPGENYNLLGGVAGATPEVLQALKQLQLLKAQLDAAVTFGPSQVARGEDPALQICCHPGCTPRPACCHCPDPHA
Method in brief: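 SV40-transformed skin fibroblasts from an MLD patient (ASA-I179S) were treated with compounds for 48h at 37 degree C, then lysed with 0.5mM pNCS final substrate for 14h at room temperature; NaOH stop, fluorescence read (Ex=525 nm; Em=598 nm).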

[4] = qHTS for compounds that reverse cellular toxicity of Amyloid beta (A-beta) peptide in yeast: LOPAC Validation Assay (AID 720559)
Method in brief: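 Yeast cells expressing toxic A-beta were combined with pinned compounds in growth medium and incubated 48 hr at 30 C. Growth was read as absorbance at 600 nm and normalized to DMSO and to an equimolar FeCl3/clioquinol positive control.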

[5] = qHTS for Activators of Parkin Expression: LOPAC Validation Assay (NLuc Reporter) (AID 720572)
Method in brief: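 Neuronal line stably carrying a FLuc/NLuc coincidence reporter under the Parkin promoter, seeded 24 h, then dosed in 7-point series for 24 h at 37 C. NLuc luminescence read after FLuc; normalized to DMSO and positive control (100%).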

[6] = qHTS for Activators of Parkin Expression: LOPAC Validation Assay (FLuc Reporter) (AID 720573; further: potency means the concentration at half of the fitted maximal effect)
Method in brief: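 Neuronal cell line stably carrying FLuc/NLuc coincidence reporter under Parkin promoter; cells plated 24 h, then compounds added in 7-point dose response for 24 h at 37 C. FLuc luminescence read; normalized to DMSO and positive control (100%).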

[7] = target: Nuclear receptor ROR-gamma (Homo sapiens) (UniProt P51449); experiment: qHTS assay for small molecule antagonists of the retinoid-related orphan receptor gamma (ROR-gamma) signaling pathway (AID 651802);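 further: luciferase reporter luminescence driven by ROR response element; series mostly up to about 92 µM; nearly all actives have a fitted effect of over 60% in size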
Chain of Nuclear receptor ROR-gamma (Homo sapiens) (P51449 whole entry, looked up): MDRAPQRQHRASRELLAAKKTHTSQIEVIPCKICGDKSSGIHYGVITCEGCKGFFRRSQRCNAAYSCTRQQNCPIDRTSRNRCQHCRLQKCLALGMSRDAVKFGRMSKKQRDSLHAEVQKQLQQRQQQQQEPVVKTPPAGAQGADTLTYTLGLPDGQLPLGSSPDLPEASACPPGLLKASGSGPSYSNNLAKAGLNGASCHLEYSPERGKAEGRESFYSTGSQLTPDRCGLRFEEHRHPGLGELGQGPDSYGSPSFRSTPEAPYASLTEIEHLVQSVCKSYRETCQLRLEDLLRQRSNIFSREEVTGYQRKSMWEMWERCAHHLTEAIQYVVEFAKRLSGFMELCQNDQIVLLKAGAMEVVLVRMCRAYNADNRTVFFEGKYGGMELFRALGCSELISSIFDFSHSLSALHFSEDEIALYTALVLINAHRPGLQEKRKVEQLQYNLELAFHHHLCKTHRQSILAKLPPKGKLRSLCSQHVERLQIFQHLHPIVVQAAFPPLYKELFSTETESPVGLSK
Method in brief: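 CHO cells with TET-inducible ROR-gamma and RORE-luciferase reporter, dosed then doxycycline-induced. After 16 h at 37C, One-Glo luminescence read; decreased signal indicates antagonism.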

[8] = qHTS assay for small molecule agonists of the antioxidant response element (ARE) signaling pathway measured by Nrf2-dependant transcriptional activity (AID 720636; active means well fitted curve in the direction sought with a large enough effect in the repeat runs; an effect the other way counts as inactive or inconclusive; further: potency means the concentration at half of the fitted maximal effect)
Method in brief: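 ARE-luc HepG2 cells carrying an Nrf2-responsive luciferase reporter, in medium with 1% dialyzed FBS, exposed to compound for 16 hr at 37 C, 5% CO2. Luminescence read 30 min after ONE-Glo addition.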

[9] = qHTS assay for small molecule antagonists of the retinoid-related orphan receptor gamma (ROR-gamma) signaling pathway - cell viability counter screen (AID 720652; active means well fitted curve in the direction sought with a large enough effect in the repeat runs; an effect the other way counts as inactive or inconclusive;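 further: series mostly up to about 92 µM; compound exposure lasted 16 hr before ATP read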)
Method in brief: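 CHO cells carrying TET-inducible ROR and RORE-luciferase reporter, plated 5 hr, then dosed with compound plus doxycycline. After 16 hr at 37 C, viability read as intracellular ATP by CellTiter-Glo luminescence.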

[10] = qHTS assay for small molecule agonists of the antioxidant response element (ARE) signaling pathway measured by Nrf2-dependant transcriptional activity - cell viability counter screen (AID 720653; active means well fitted curve in the direction sought with a large enough effect in the repeat runs; an effect the other way counts as inactive or inconclusive; further: potency means the concentration at half of the fitted maximal effect); settings: ARE-bla HepG2 viability, CellTiter-Glo ATP luminescence, 16 h; max response: stronger effect = lower value
Method in brief: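 ARE-bla HepG2 cells (2,000/well) rested 5 hrs at 37C/5% CO2, then exposed to compounds in DMSO for 16 hrs. Viability was read in the same wells as intracellular ATP by luminescence, 30 min at room temperature after reagent addition.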

CCOC(=O)C1=C(O)C(=O)N(Cc2ccccc2)C1
Potency [1]: inactive
outcome [2]: inactive

O=C1c2ccccc2-c2n[nH]c3cccc1c23
Potency [3]: inactive
outcome [4]: inactive

CCOC(=O)C(C)Oc1cccc2c(=O)n(CC(=O)Nc3ccc4c(c3)OCCO4)ccc12 (centres undefined)
Potency [1]: inactive
outcome [2]: inactive
Potency [3]: inactive
outcome [4]: inactive
outcome [5]: inactive
Potency [6]: inactive

COC(=O)[C@H](Cc1ccccc1)NC(=O)[C@@H](N)CC(=O)O (H-Asp-Phe-OMe)
outcome [7]: inactive
Potency [8]: inactive
outcome [9]: inactive
max response [10]: -13.7% and 2.98%

Nc1nc(Cl)nc2c1ncn2[C@H]1C[C@H](O)[C@@H](CO)O1
Potency [1]: 79.3 µM (active)
outcome [2]: inactive
Potency [8]: inactive
max response [10]: -12.8%

Cc1ccc(Nc2nccc(N(C)c3ccc4c(C)n(C)nc4c3)n2)cc1S(N)(=O)=O
outcome [2]: inactive

CCN(CC)CCOc1ccc(Nc2ncc3cc(-c4c(Cl)cccc4Cl)c(=O)n(C)c3n2)cc1
Potency [1]: 9.72e-06 µM (active)
outcome [2]: inactive

COc1ccccc1N1CCN(CCN(C(=O)C2CCCCC2)c2ccccn2)CC1
Potency [3]: inactive
outcome [4]: inactive
outcome [5]: inactive
Potency [6]: inactive

COc1cc2c(N3CCN(C(=O)Nc4ccc(OC(C)C)cc4)CC3)ncnc2cc1OCCCN1CCCCC1
outcome [2]: inactive

Oc1ccc(-c2nc(-c3ccc(F)cc3)c(-c3ccncc3)[nH]2)cc1
Potency [1]: 17.3 µM (active)
outcome [2]: inactive
Potency [3]: inactive
outcome [4]: inactive
Potency [6]: inactive

Cc1nc(Nc2ncc(C(=O)Nc3c(C)cccc3Cl)s2)cc(N2CCN(CCO)CC2)n1
outcome [2]: inactive

CS(=O)(=O)OCCCCOS(C)(=O)=O
outcome [7]: inactive
Potency [8]: inactive
outcome [9]: inactive
max response [10]: -5.06% and -4.65% and 2.24%

Cc1cccc(C#Cc2ccccc2)n1
Potency [1]: inactive
outcome [2]: inactive
Potency [3]: inactive
outcome [4]: inactive
outcome [5]: inactive
Potency [6]: 2.91 µM (active)

COc1cc(Nc2c(C#N)cnc3cc(OCCCN4CCN(C)CC4)c(OC)cc23)c(Cl)cc1Cl
outcome [2]: inactive

CC(C)c1ccc2c(c1)c(SC(C)(C)C)c(CC(C)(C)C(=O)O)n2Cc1ccc(Cl)cc1
outcome [2]: inactive
Potency [3]: inactive
outcome [4]: inactive
Potency [6]: inactive

Nc1cccc2c1CN(C1CCC(=O)NC1=O)C2=O (centres undefined)
Potency [1]: inactive
outcome [2]: inactive

CC(C)C[C@H](NC(=O)[C@H](Cc1ccccc1)NC(=O)c1cnccn1)B(O)O
Potency [1]: inactive
outcome [2]: inactive

Cc1ccc(C)c(OCCCC(C)(C)C(=O)O)c1
outcome [7]: inactive
Potency [8]: inactive
outcome [9]: inactive
max response [10]: -1.19% and -0.256%

O=Nc1c(-c2c(O)[nH]c3cc(Br)ccc23)[nH]c2ccccc12
Potency [1]: 0.154 µM (active)
outcome [2]: inactive
Potency [3]: 21.3 µM (active)
outcome [4]: inactive
outcome [5]: inactive
Potency [6]: 2.59 µM (active)

O=C(CCc1ccc(O)cc1)c1c(O)cc(O)cc1O
Potency [3]: 2.69 µM (active)
outcome [4]: inactive
outcome [5]: inactive
Potency [6]: inactive

O=C1c2c(O)cc(O)cc2OC(c2ccc(O)c(O)c2)C1O (centres undefined)
outcome [4]: inactive
outcome [5]: inactive
Potency [6]: inactive

COc1ccc2cc([C@H](C)C(=O)O)ccc2c1
Potency [3]: inactive
outcome [4]: inactive
outcome [5]: inactive
Potency [6]: inactive

Nc1nc(OCc2ccccc2)c2[nH]cnc2n1
outcome [4]: inactive
outcome [5]: inactive
Potency [6]: inactive

COc1cc(OC)c(C(=O)CCCN2CCCC2)c(OC)c1
Potency [8]: inactive
max response [10]: -3.27%

Oc1ccc2ccccc2c1SSc1c(O)ccc2ccccc12
outcome [4]: inactive
outcome [5]: inactive
Potency [6]: inactive

COc1cc2c(cc1OC)C1CC(=O)C(CC(C)C)CN1CC2 (centres undefined)
outcome [4]: inactive
outcome [5]: inactive
Potency [6]: inactive

O=C1NC(=O)C(c2ccccc2[N+](=O)[O-])=C1Nc1ccc(O)c(Cl)c1
outcome [4]: inactive
outcome [5]: inactive
Potency [6]: inactive

Nc1ccn([C@@H]2O[C@H](CO)[C@@H](O)C2O)c(=O)n1 (some centres undefined)
Potency [3]: inactive
outcome [4]: inactive
outcome [5]: inactive
Potency [6]: inactive

COc1c2occc2cc2ccc(=O)oc12
max response [10]: -6.22% and 0.264%

CC1(C)NC(=O)N(c2ccc([N+](=O)[O-])c(C(F)(F)F)c2)C1=O
outcome [4]: inactive
outcome [5]: inactive
Potency [6]: inactive
Potency [8]: inactive
max response [10]: -27.8%

CC(=O)N1CCN(c2ccc(OC[C@H]3CO[C@](Cn4ccnc4)(c4ccc(Cl)cc4Cl)O3)cc2)CC1
Potency [3]: inactive
outcome [5]: inactive
Potency [6]: inactive
Potency [8]: inactive
max response [10]: -20.7%

CC(=O)O[C@H]1C(=O)[C@@]2(C)C([C@H](OC(=O)c3ccccc3)[C@]3(O)C[C@H](OC(=O)[C@H](O)[C@@H](NC(=O)c4ccccc4)c4ccccc4)C(C)=C1C3(C)C)[C@]1(OC(C)=O)CO[C@@H]1C[C@@H]2O (some centres undefined)
Potency [3]: inactive
outcome [4]: inactive
outcome [5]: inactive
Potency [6]: inactive

Cc1c(OCC(F)(F)F)ccnc1CS(=O)c1nc2ccccc2[nH]1 (centres undefined)
Potency [3]: inactive
outcome [5]: inactive

O=c1c(O)c(-c2cc(O)c(O)c(O)c2)oc2cc(O)cc(O)c12
outcome [4]: inactive
outcome [5]: inactive
Potency [6]: inactive

CN(C)CCCC1(c2ccc(F)cc2)OCc2cc(C#N)ccc21 (centres undefined)
Potency [3]: inactive
outcome [4]: inactive
outcome [5]: inactive
Potency [6]: inactive

CNC[C@H](O)c1ccc(O)c(O)c1
outcome [4]: inactive
outcome [5]: inactive
Potency [6]: inactive
Potency [8]: inactive
max response [10]: 4.44%

Nc1ccc(S(N)(=O)=O)cc1
Potency [8]: inactive
outcome [9]: inactive
max response [10]: 0.534%

C[C@H](Cc1ccc(O)c(O)c1)[C@@H](C)Cc1ccc(O)c(O)c1
outcome [4]: inactive
Potency [6]: inactive

Nc1nc(N)c(N=O)c(OCC2CCCCC2)n1
Potency [3]: inactive
outcome [4]: inactive
outcome [5]: inactive
Potency [6]: inactive

CCCCC(CC)COC(=O)C(C#N)=C(c1ccccc1)c1ccccc1 (centres undefined)
Potency [8]: inactive
max response [10]: -8.35%

NC(=NCc1ccccc1)NC(=O)c1nc(Cl)c(N)nc1N
outcome [4]: inactive
outcome [5]: inactive
Potency [6]: inactive

CCN(CC)C(=S)SSC(=S)N(CC)CC
Potency [3]: inactive
outcome [4]: inactive
Potency [8]: 27.3 µM (active)

O=c1ccc2ccc(O)c(O)c2o1
Potency [3]: inactive
outcome [4]: inactive
outcome [5]: inactive
Potency [6]: inactive

CC1(C)C(=O)N(CCN2CCC(C(=O)c3ccc(F)cc3)CC2)c2ccccc21
Potency [3]: inactive
outcome [4]: inactive
outcome [5]: inactive
Potency [6]: inactive

N[C@@H](Cc1cc(I)c(Oc2cc(I)c(O)c(I)c2)c(I)c1)C(=O)O
max response [10]: -2.98%

CC(=O)Nc1ccc(O)cc1
Potency [8]: inactive
outcome [9]: inactive
max response [10]: -1.61% and -10.9%

CN(C)c1ccc2nc3ccc(=[N+](C)C)cc-3sc2c1
Potency [10]: 10 µM (active)

O=c1c(O)c(-c2ccc(O)cc2O)oc2cc(O)cc(O)c12
Potency [3]: inactive
outcome [4]: inactive
outcome [5]: inactive
Potency [6]: inactive
Potency [8]: inactive
max response [10]: 6.53%

COc1cc2nc(N3CCN(C(=O)C4CCCO4)CC3)nc(N)c2cc1OC (centres undefined)
outcome [4]: inactive
outcome [5]: inactive
Potency [6]: inactive

O=C(O)c1cccnc1Nc1cccc(C(F)(F)F)c1
Potency [3]: inactive
outcome [4]: inactive
outcome [5]: inactive
Potency [6]: inactive

Cc1cc(O)c2c(c1)C(=O)c1cc(O)cc(O)c1C2=O
outcome [4]: inactive
outcome [5]: inactive
Potency [6]: inactive
outcome [9]: inactive

CCc1nc(N)nc(N)c1-c1ccc(Cl)cc1
Potency [8]: inactive
outcome [9]: inactive
Potency [10]: 11.2 µM (active)
